PubChem BioAssay (NCI)
Compounds without any hit were thinned out: in the full panel of roughly 83,000, 20% have a hit.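 Activity criterion: percent growth below 10, measured after cells in 96-well plates were exposed to a single compound concentration for 48 hours.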 Values without a mark were called inactive. The source made the active and inactive calls.

Assays:
Assay in all cases: NCI-60 one-dose screen, 48 h (100 = growth as untreated, 0 = no growth, -100 = all killed)
[1] = tested on: NCI-H23 lung; conditions: 10 µM unless noted
[2] = tested on: NCI-H226 lung; conditions: 10 µM unless noted
[3] = tested on: NCI-H322M lung; conditions: 10 µM unless noted
[4] = tested on: HOP-62 NSCLC; conditions: 10 µM unless noted
[5] = tested on: HOP-92 NSCLC; conditions: 10 µM
[6] = tested on: NCI-H522 lung; conditions: 10 µM
[7] = tested on: A549/ATCC NSCLC; conditions: 10 µM unless noted
[8] = tested on: 786-0 renal; conditions: 10 µM unless noted
[9] = tested on: DU-145 prostate; conditions: 10 µM unless noted
[10] = tested on: K-562 leukemia; conditions: 10 µM unless noted
[11] = tested on: MALME-3M melanoma; conditions: 10 µM unless noted
[12] = tested on: MDA-MB-231 breast; conditions: 10 µM unless noted
[13] = tested on: RXF 393 renal; conditions: 10 µM unless noted
[14] = tested on: SF-268 CNS; conditions: 10 µM unless noted
[15] = tested on: SF-295 CNS; conditions: 10 µM unless noted
[16] = tested on: SF-539 CNS; conditions: 10 µM unless noted
[17] = tested on: UACC-257 melanoma; conditions: 10 µM unless noted
[18] = tested on: M14 melanoma; conditions: 10 µM unless noted
[19] = tested on: COLO 205 colon; conditions: 10 µM unless noted

SMILES | growth [1] | growth [2] | growth [3] | growth [4] | growth [5] | growth [6] | growth [7] | growth [8] | growth [9] | growth [10] | growth [11] | growth [12] | growth [13] | growth [14] | growth [15] | growth [16] | growth [17] | growth [18] | growth [19]
CN1CCN(Cc2ccc(NC(=O)c3ccc(C#Cc4c(N)ncc5ccc(F)cc45)cc3)cc2C(F)(F)F)CC1 | -80.4% (active) | 55.1% | -49% (active) | -39.2% (active) | -2% (active) | -85.2% (active) | -49.1% (active) | -56.6% (active) | -46.5% (active) | -44.5% (active) | -88.1% (active) | -72.5% (active) | -43.5% (active) | -21.1% (active) | -56.7% (active) | -90% (active) | -58.5% (active) | -89.2% (active) | –
CCCNC(=O)Oc1ccc(/C(=C(/C)Cc2ccc(OC)cc2)c2ccc(OCCN3CCCCC3)cc2)cc1 | 90.8% | 95.1% | 81.5% | 84.9% | 61% | 84.8% | 84.4% | 81.8% | 97% | 50.8% | 112% | 79.5% | 88.7% | 81.8% | 102% | 94% | 93.7% | 85.6% | 79%
N/C(=N\O)c1ccncc1 | 95.6% | 117% | 101% | 93.6% | 107% | 93.4% | 102% | 100% | 104% | 104% | 108% | 102% | 115% | 97.9% | 94.5% | 105% | 106% | 99.8% | 103%
N#Cc1ccc(NC2c3ccccc3CC2O)cc1 (stereo unspecified) | 101% | 102% | 114% | 105% | 85% | 104% | 106% | 108% | 110% | 90.4% | – | 114% | 89.6% | 115% | 114% | 102% | 125% | 106% | 108%
COc1ccc2cnc(N)c(C#Cc3cc(C(=O)Nc4ccc(CN5CCN(C)CC5)c(C(F)(F)F)c4)cnc3C)c2c1 | 52.3% | 26.8% | 70.3% | 18.9% | 20.1% | 69.7% | 61.5% | -50.3% (active) | 64% | -42.8% (active) | -66.4% (active) | 9.87% (active) | -12.9% (active) | 62.5% | 78.9% | 31.3% | 33.1% | 7.97% (active) | –
COc1ccccc1C(=O)Nc1cccc(-c2cc(=O)c3c(OC)c(OC)c(OC)cc3o2)c1 | 62.4% | 58.4% | 43.6% | 57.8% | -0.39% (active) | 44.3% | 48.2% | 45.3% | 44.9% | 36.4% | 65.5% | 51.3% | 59% | 54.5% | 59.2% | 63.8% | 61.5% | 41.5% | –
COc1ccc(-c2nc(N)n(C(=S)Nc3ccccc3)n2)cc1 | 92.2% | 92.6% | 101% | 87.3% | 85.8% | 88.5% | 102% | 105% | 108% | 95% | 89.5% | 93.9% | 103% | 96.3% | 91.2% | 97.1% | 105% | 98.8% | 105%
Cc1ccc(C(=O)Nc2ccc(CN3CCN(C)CC3)c(C(F)(F)F)c2)cc1C#Cc1cncc2ncccc12 | -84.3% (active) | 5.51% (active) | -95.8% (active) | -11.7% (active) | -30.7% (active) | 2.81% (active) | -82.1% (active) | -70.5% (active) | -88.1% (active) | -67.4% (active) | -88.9% (active) | -97% (active) | -95.7% (active) | -70.6% (active) | 27.3% | -98.2% (active) | -64% (active) | – | –
Cc1ncc(C(=O)Nc2ccc(CN3CCN(C)CC3)c(C(F)(F)F)c2)cc1C#Cc1c(N)ncc2ccc(F)cc12 | -79.4% (active) | 19.5% | -89.7% (active) | 15.9% | -29.9% (active) | 37.3% | -69.9% (active) | -70.5% (active) | -88.6% (active) | -57.1% (active) | -79.6% (active) | -88.9% (active) | -88.1% (active) | 20% | 42% | -93.6% (active) | -18.6% (active) | – | –
COc1cccc(CNC(=O)c2cccc(C3CC(=O)c4c(cc(OC)c(OC)c4OC)O3)c2)c1 (stereo unspecified) | 99.1% | 78.2% | 86.6% | 66.7% | 19.8% | 24.9% | 80.8% | 24.8% | 101% | 10.7% | 71.3% | 76.8% | 84.3% | 78.7% | 84.1% | 35.4% | 67.8% | 41% | –
COc1ccc2c(N)ncc(C#Cc3cc(C(=O)Nc4ccc(CN5CCN(C)CC5)c(C(F)(F)F)c4)cnc3C)c2c1 | -30.3% (active) | 55% | 31.6% | 45.3% | 1.06% (active) | -38.3% (active) | -68.6% (active) | -55.6% (active) | -89.2% (active) | -63.4% (active) | -81.9% (active) | -85% (active) | -73.4% (active) | 6.51% (active) | 63% | -93.4% (active) | 27.4% | -78.1% (active) | –
CCCCCCNC(=O)Oc1ccc(/C(=C(/C)Cc2ccc(OC)cc2)c2ccc(OCCN3CCCCC3)cc2)cc1 | 90.9% | 92% | 89.5% | 91.2% | 60.5% | 85.6% | 77.6% | 78.5% | 98.9% | 36.8% | 101% | 84.5% | 84.4% | 81.9% | 105% | 91.8% | 88.9% | 84.6% | 79.4%
CCCCN(CCC)CCCCCCCCCCN1CCCc2ccccc21 | 71.5% | 99.5% | 99.4% | 92.5% | 48.8% | 62% | 97.3% | 88.8% | 77.1% | 17.5% | 74.3% | – | 109% | 75.7% | 83.6% | 101% | 106% | 88.6% | 91.7%
COC(=O)C1CC(=O)N(C(=O)Nc2ccc(Cl)cc2Cl)C1 (stereo unspecified) | 98.8% | 94.6% | 108% | 85.5% | 83.1% | 80.3% | 96.3% | 92.4% | 114% | 92.8% | 108% | 95.3% | 120% | 101% | 96.7% | 99.6% | 96.6% | 94.1% | –
Cc1ccc(C(=O)Nc2ccc(CN3CCN(C)CC3)c(C(F)(F)F)c2)cc1C#Cc1cnc(N)c2ccc(C#N)cc12 | 48.3% | 54.4% | 73.8% | 42.7% | 13.7% | 60.6% | 36.7% | -25% (active) | 43.1% | -25.5% (active) | -51.9% (active) | 11.2% | 30.4% | 45% | 61.8% | 51.8% | 45.6% | 8.81% (active) | –
O=C(C(=O)N1CCOCC1)c1ccc(O[C@H]2O[C@H](CO)[C@@H](O)[C@H](O)[C@@H]2O)cc1 | 99.9% | 95.8% | 91.7% | 111% | 102% | 93.9% | 106% | 97.1% | 122% | 106% | 102% | 98.4% | 103% | 123% | 107% | 99.2% | 107% | 98.8% | 119%
